# PubChem BioAssay
# Values joined by “and” are separate entries in the source; they are usually repeats but may differ in a detail not shown here. Equal entries are not always repeated. For some of these results: Potency and affinity values are given separately. Active and inactive are the calls of the source. Unless noted, the rule behind the calls is not given here.
# Experiments:
# [1] = chitosan synthesis blockers in C. neoformans – flow cytometry, Cibacron Brilliant Red staining (AID 1347148); settings: Cryptococcus neoformans chitosan, stronger effect = lower value; at 10 µM unless noted;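 note: compound exposure lasted three days at 37 degrees C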
# [2] = antimalarial activity against Dd2 strain (AID 2302;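 active = growth inhibition above 50% at the single 2 µM test dose, taken to imply half-maximal potency below 2 µM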;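 note: 0% = DMSO untreated growth and 100% = chloroquine plus artemisinin killed control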); settings: P. falciparum Dd2 in RBCs, LDH growth readout, 72 h; at 2 µM; stronger effect = higher value
# [3] = human hepatoma cell viability loss – ATP luminescence, cytotoxicity control for P. falciparum antimalarial project, primary screen (AID 2303;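 active = inhibition above 50%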;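 note: 0% = DMSO wells and 100% = digitonin-killed cells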); settings: HepG2 viability, 24-48 h, at 10 µM, stronger effect = higher value
# [4] = target: L-lactate dehydrogenase (Plasmodium falciparum (isolate CDC / Honduras)) (UniProt Q27743); assay: PfLDH activity inhibition – cell lysate, 3D7 strain, counter-screen for P. falciparum growth inhibition project (AID 2304);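 note: 0% = vehicle and 100% = reference inhibitor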; settings: P. falciparum 3D7 crude extract, LDH APAD/NBT absorbance; at 2 µM; stronger effect = higher value
# Chain of L-lactate dehydrogenase (Plasmodium falciparum (isolate CDC / Honduras)) (Q27743 whole entry, looked up): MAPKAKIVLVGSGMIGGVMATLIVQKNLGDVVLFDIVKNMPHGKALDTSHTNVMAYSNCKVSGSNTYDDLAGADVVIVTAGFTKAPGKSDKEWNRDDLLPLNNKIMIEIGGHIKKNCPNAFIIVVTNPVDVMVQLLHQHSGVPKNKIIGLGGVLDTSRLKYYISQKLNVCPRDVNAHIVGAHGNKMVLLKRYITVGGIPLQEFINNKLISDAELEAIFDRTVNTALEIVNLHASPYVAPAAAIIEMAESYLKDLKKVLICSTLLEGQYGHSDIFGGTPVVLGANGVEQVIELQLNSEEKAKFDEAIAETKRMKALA
# [5] = inhibition of 3D7 malaria parasite growth – strain 3D7 (AID 2306);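 note: 0% = DMSO wells and 100% = chloroquine plus artemisinin control wells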; settings: P. falciparum 3D7 erythrocytic growth, LDH absorbance, 72 h; at 2 µM; stronger effect = higher value
# [6] = target: Calcium-dependent protein kinase 1 (Plasmodium falciparum (isolate 3D7)) (UniProt P62344); assay: PfCDPK1 kinase inhibitors, biochemical, TCAMS library (AID 1159585; cut-off not given, nearly all actives have IC50 up to about 0.98 µM;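 note: inhibitors leave more ATP so luminescence rises with inhibition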); settings: recombinant PfCDPK1, Kinase-Glo ATP depletion luminescence
# Chain of Calcium-dependent protein kinase 1 (Plasmodium falciparum (isolate 3D7)) (P62344 whole entry, looked up): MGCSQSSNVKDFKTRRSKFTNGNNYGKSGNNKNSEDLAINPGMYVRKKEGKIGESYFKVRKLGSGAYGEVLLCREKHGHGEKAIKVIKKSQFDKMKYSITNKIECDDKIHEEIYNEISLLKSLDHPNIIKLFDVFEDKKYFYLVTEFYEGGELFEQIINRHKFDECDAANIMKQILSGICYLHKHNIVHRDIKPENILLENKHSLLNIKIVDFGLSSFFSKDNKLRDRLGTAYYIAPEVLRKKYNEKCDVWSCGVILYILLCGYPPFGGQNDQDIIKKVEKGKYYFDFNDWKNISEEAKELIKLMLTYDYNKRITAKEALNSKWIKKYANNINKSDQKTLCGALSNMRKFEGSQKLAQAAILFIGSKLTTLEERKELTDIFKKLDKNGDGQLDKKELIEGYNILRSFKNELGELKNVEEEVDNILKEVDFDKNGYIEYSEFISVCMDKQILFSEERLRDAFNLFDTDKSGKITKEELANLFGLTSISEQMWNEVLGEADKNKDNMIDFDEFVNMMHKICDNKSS
# [7] = target: Plasmodium falciparum protein kinase 6 (PK6, PF3D7_1337100) (UniProt Q8IDW1); assay: PfPK6 kinase inhibitors, biochemical, TCAMS library (AID 1159586); settings: recombinant PfPK6, Kinase-Glo ATP depletion luminescence
# Chain of Plasmodium falciparum protein kinase 6 (PK6, PF3D7_1337100) (Q8IDW1 1-305): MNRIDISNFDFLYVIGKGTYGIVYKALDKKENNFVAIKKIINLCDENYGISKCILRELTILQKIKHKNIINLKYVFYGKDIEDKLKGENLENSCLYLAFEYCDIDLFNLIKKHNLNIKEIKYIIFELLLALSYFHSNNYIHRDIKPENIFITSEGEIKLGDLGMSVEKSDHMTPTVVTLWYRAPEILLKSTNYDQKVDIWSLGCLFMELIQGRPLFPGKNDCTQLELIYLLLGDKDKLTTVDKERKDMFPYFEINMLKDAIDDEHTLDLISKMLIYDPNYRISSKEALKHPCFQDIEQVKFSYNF
# [8] = target: Protein kinase 7 (PK7), Plasmodium falciparum 3D7 (PF3D7_0213400) (UniProt Q7YTF7); assay: inhibition of Plasmodium PK7 catalytic activity – biochemical, TCAMS antimalarial set, Kinase-Glo luminescence (AID 1159587); settings: recombinant PfPK7, Kinase-Glo ATP depletion luminescence
# Chain of Protein kinase 7 (PK7), Plasmodium falciparum 3D7 (PF3D7_0213400) (Q7YTF7 1-343): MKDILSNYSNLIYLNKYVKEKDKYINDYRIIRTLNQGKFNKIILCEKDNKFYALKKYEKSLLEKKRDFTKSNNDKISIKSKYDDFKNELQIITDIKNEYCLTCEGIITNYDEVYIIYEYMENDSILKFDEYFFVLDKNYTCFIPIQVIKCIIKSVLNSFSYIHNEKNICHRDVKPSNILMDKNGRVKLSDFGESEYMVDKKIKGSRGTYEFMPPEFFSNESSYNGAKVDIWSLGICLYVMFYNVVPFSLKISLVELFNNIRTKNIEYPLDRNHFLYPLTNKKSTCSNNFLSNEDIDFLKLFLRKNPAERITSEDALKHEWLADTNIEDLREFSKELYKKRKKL
# [9] = target: Calcium-dependent protein kinase 4 (Plasmodium falciparum (isolate 3D7)) (UniProt Q8IBS5); assay: PfCDPK4 kinase inhibitors, biochemical, TCAMS library (AID 1159588; cut-off not given, nearly all actives have IC50 up to about 0.91 µM); settings: recombinant PfCDPK4, Kinase-Glo ATP depletion luminescence
# Chain of Calcium-dependent protein kinase 4 (Plasmodium falciparum (isolate 3D7)) (Q8IBS5 whole entry, looked up): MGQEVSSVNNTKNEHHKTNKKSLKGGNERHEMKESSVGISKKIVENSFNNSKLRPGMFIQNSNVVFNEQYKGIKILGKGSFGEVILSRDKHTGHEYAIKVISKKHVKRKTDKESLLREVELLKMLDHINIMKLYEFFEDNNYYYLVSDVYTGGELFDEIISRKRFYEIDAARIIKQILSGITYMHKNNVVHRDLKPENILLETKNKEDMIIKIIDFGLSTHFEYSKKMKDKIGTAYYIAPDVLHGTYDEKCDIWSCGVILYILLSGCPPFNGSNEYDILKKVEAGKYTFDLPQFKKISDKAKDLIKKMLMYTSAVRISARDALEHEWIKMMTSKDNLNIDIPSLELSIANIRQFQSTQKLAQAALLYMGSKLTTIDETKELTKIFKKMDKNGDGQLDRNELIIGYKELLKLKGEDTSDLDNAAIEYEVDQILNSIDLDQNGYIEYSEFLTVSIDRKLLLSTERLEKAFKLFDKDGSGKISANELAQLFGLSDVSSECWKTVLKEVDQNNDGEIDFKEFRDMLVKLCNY
# [10] = growth inhibition, single agents and combos, HD-MB03, cell-based, BGB or cisplatin IC20 combos, synergistic combos for chromothripsis tumors (AID 1671455; in the data active = inhibition above about 83%;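 note: 0% = vehicle DMSO and 100% = high DMSO as cytotoxic control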); settings: HD-MB03 medulloblastoma cells, stronger effect = higher value
# [11] = growth inhibition, single agents and combos, UWB1.289, cell-based, BGB or cisplatin combos, synergistic combos for chromothripsis tumors (AID 1671456; in the data active = inhibition above about 80%;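 note: cells exposed to compound for four days; 0% = vehicle DMSO and 100% = killing by high DMSO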); settings: UWB1.289 ovarian carcinoma cells, stronger effect = higher value
# [12] = growth inhibition, single agents and combos, LFS_MB_2R, cell-based, cisplatin combos, synergistic combos for chromothripsis tumors (AID 1671457; in the data active = inhibition above about 80%;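 note: cells exposed to compound for four days before readout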); settings: LFS_MB_2R medulloblastoma cells, stronger effect = higher value
# [13] = UWB1.289_BRCA1 ovarian cancer growth, cell-based, BGB or cisplatin combinations (AID 1671459; in the data active = inhibition above about 80%); settings: UWB1.289 BRCA1 ovarian carcinoma, drug combinations, stronger effect = higher value
# [14] = drug combination toxicity in non-malignant astrocytes – cell-based, BGB or cisplatin IC20 combos, cytotoxicity control for chromothriptic childhood tumor combination screen (AID 1671460; in the data active = inhibition above about 80%;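 note: cells exposed to compounds for 96 hours before viability readout; 0% = vehicle and 100% = killing control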); settings: Human astrocytes, viability inhibition, drug combinations, at 0.5 µM, stronger effect = higher value
compound,measurement,setting,value
CC1=C(/C=C/C(C)=C/C=C/C(C)=C\C(=O)O)C(C)(C)CCC1,fold fluorescence,[1],5.81 (inactive)
COc1ccc(C[C@H](N)C(=O)N[C@H]2[C@@H](O)[C@H](n3cnc4c(N(C)C)ncnc43)O[C@@H]2CO)cc1,growth inhibition,[2],91% (active)
same,inhibition,[3],98% (active)
same,inhibition,[4],5% (inactive)
same,growth inhibition,[5],100% (active)
same,outcome,[6],inactive
same,outcome,[7],inactive
same,outcome,[8],inactive
same,outcome,[9],inactive
CN(C)c1nc(N(C)C)nc(N(C)C)n1,inhibition,[10]; at 0.5 µM,1.44% (inactive) and -2.84% (inactive)
same,inhibition,"[10]; measured here: combo with BGB at IC20, at 0.5 µM",-7.11% and -19.4%
same,inhibition,"[10]; measured here: combo with cisplatin at IC20, at 0.5 µM",0.726% and 22%
same,inhibition,[11]; at 0.5 µM,-1.03% (inactive) and 0.53% (inactive)
same,inhibition,"[11]; measured here: inhibition with BGB combination, at 0.05 µM",-18.8% and -9.83%
same,inhibition,"[11]; measured here: inhibition with cisplatin combination, at 0.05 µM",-9.85% and -22.8%
same,inhibition,[12]; at 0.5 µM,-22.5% (inactive) and -23.2% (inactive)
same,inhibition,"[12]; measured here: combination with cisplatin, at 0.5 µM",-24.3% and -25.9%
same,inhibition,"[12]; measured here: combination with cisplatin, at 5 µM",-28.5% and -13.6%
same,inhibition,"[13]; BGB combination, concentration series, at 5 µM",3.42% and 17.2%
same,inhibition,[13]; at 0.5 µM,-3.79% (inactive) and -4% (inactive)
same,inhibition,"[13]; cisplatin combination, concentration series, at 5 µM",4.29% and 15.7%
same,inhibition,[14],2.24% (inactive) and 16.1% (inactive)
same,inhibition,[14]; measured here: combo with BGB IC20,5.31% and 10%
same,inhibition,[14]; measured here: combo with cisplatin IC20,-12.9% and 15.6%
O=c1ccc2ccc(O)c(O)c2o1,inhibition,[3],4% (inactive)
same,inhibition,[4],0% (inactive)
same,growth inhibition,[5],85% (active)
same,outcome,[6],inactive
same,outcome,[7],inactive
same,outcome,[8],inactive
same,outcome,[9],inactive
